Measurements published in PubChem BioAssay AID1159580 (chemical genetic matrix, 2015).
In all, about 5,500 compounds went through this assay and about 2,000 (36%) were called active. About 18% were inconclusive and are not listed. This is one part of the list. Unmarked numbers belong to inactive results. No stated cut-off is given here; in the data, active means normalized growth mostly below about 0.91 (no sharp cut-off); inconclusive means no clear call, values can overlap the other calls; inactive means mostly above about 0.92.

Experiment: chemical genetic growth profiling, strain panel (AID 1159580);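 further: tested at 20 µM; growth read once vehicle control cultures reached saturation at 30 °C; 1 = growth at the plate median or of vehicle wells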
Conditions: growth OD

## CN1C[C@H](C(=O)N[C@]2(C)O[C@@]3(O)[C@@H]4CCCN4C(=O)[C@H](Cc4ccccc4)N3C2=O)C[C@@H]2c3cccc4[nH]cc(c34)C[C@H]21
S. cerevisiae deletion strains, locus YKL009W, strain mrt4, stronger effect = lower value
  normalized growth: 0.97
S. cerevisiae deletion strains, locus YKL068W, stronger effect = lower value
  normalized growth: 0.989
S. cerevisiae deletion strains, locus YKL085W, strain MDH1 (second series), stronger effect = lower value
  normalized growth: 0.987
S. cerevisiae deletion strains, locus YKL085W, strain MDH1, stronger effect = lower value
  normalized growth: 0.987
S. cerevisiae deletion strains, locus YKL160W, strain elf1, stronger effect = lower value
  normalized growth: 0.928
S. cerevisiae deletion strains, locus YKL190W, strain CNB1, stronger effect = lower value
  normalized growth: 0.992
S. cerevisiae deletion strains, locus YKR001C, strain vps1, stronger effect = lower value
  normalized growth: 1
S. cerevisiae deletion strains, locus YKR026C, strain gcn3, stronger effect = lower value
  normalized growth: 0.996
S. cerevisiae deletion strains, locus YKR091W, strain srl3, stronger effect = lower value
  normalized growth: 0.983
S. cerevisiae deletion strains, locus YLL001W, strain dnm1, stronger effect = lower value
  normalized growth: 0.92
S. cerevisiae deletion strains, locus YLL026W, stronger effect = lower value
  normalized growth: 0.988
S. cerevisiae deletion strains, locus YLL041C, strain sdh2, stronger effect = lower value
  normalized growth: 0.997
S. cerevisiae deletion strains, locus YLR027C, strain aat2, stronger effect = lower value
  normalized growth: 0.992
S. cerevisiae deletion strains, locus YLR039C, strain RIC1, stronger effect = lower value
  normalized growth: 1.06
S. cerevisiae deletion strains, locus YLR058C, strain SHM2, stronger effect = lower value
  normalized growth: 0.957
S. cerevisiae deletion strains, locus YLR102C, strain apc9, stronger effect = lower value
  normalized growth: 0.974
S. cerevisiae deletion strains, locus YLR113W, strain HOG1, stronger effect = lower value
  normalized growth: 1.07
S. cerevisiae deletion strains, locus YLR221C, strain rsa3, stronger effect = lower value
  normalized growth: 0.997
S. cerevisiae deletion strains, locus YLR258W, strain gsy2, stronger effect = lower value
  normalized growth: 1.01
S. cerevisiae deletion strains, locus YLR262C, strain YPT6 (second series), stronger effect = lower value
  normalized growth: 0.973
S. cerevisiae deletion strains, locus YLR262C, strain YPT6, stronger effect = lower value
  normalized growth: 1.06
S. cerevisiae deletion strains, locus YLR268W, strain sec22, stronger effect = lower value
  normalized growth: 0.973
S. cerevisiae deletion strains, locus YLR320W, strain mms22, stronger effect = lower value
  normalized growth: 0.969
S. cerevisiae deletion strains, locus YLR330W, strain CHS5, stronger effect = lower value
  normalized growth: 0.984
S. cerevisiae deletion strains, locus YLR342W, strain FKS1 (second series), stronger effect = lower value
  normalized growth: 0.906
S. cerevisiae deletion strains, locus YLR342W, strain FKS1, stronger effect = lower value
  normalized growth: 1.01
S. cerevisiae deletion strains, locus YLR357W, strain rsc2, stronger effect = lower value
  normalized growth: 0.957
S. cerevisiae deletion strains, locus YLR370C, strain arc18, stronger effect = lower value
  normalized growth: 0.987
S. cerevisiae deletion strains, locus YLR371W, strain rom2, stronger effect = lower value
  normalized growth: 0.974
S. cerevisiae deletion strains, locus YLR384C, strain iki3, stronger effect = lower value
  normalized growth: 1.01
S. cerevisiae deletion strains, locus YLR418C, strain cdc73, stronger effect = lower value
  normalized growth: 0.803 (active)
S. cerevisiae deletion strains, locus YML016C, strain PPZ1, stronger effect = lower value
  normalized growth: 0.979
S. cerevisiae deletion strains, locus YML032C, strain rad52, stronger effect = lower value
  normalized growth: 0.979
S. cerevisiae deletion strains, locus YML120C, strain ndi1, stronger effect = lower value
  normalized growth: 0.95
S. cerevisiae deletion strains, locus YML124C, strain tub3, stronger effect = lower value
  normalized growth: 0.982
S. cerevisiae deletion strains, locus YMR058W, strain fet3, stronger effect = lower value
  normalized growth: 0.965
S. cerevisiae deletion strains, locus YMR078C, strain ctf18, stronger effect = lower value
  normalized growth: 0.963
S. cerevisiae deletion strains, locus YMR125W, strain sto1, stronger effect = lower value
  normalized growth: 0.921
S. cerevisiae deletion strains, locus YMR129W, stronger effect = lower value
  normalized growth: 0.989
S. cerevisiae deletion strains, locus YMR205C, strain PFK2, stronger effect = lower value
  normalized growth: 0.946
S. cerevisiae deletion strains, locus YMR223W, strain ubp8, stronger effect = lower value
  normalized growth: 0.941
S. cerevisiae deletion strains, locus YMR231W, strain pep5, stronger effect = lower value
  normalized growth: 1.01
S. cerevisiae deletion strains, locus YMR263W, strain SAP30, stronger effect = lower value
  normalized growth: 0.959
S. cerevisiae deletion strains, locus YMR307W, strain GAS1, stronger effect = lower value
  normalized growth: 0.821
S. cerevisiae deletion strains, locus YNL067W, strain RPL9B, stronger effect = lower value
  normalized growth: 0.961
S. cerevisiae deletion strains, locus YNL071W, strain lat1, stronger effect = lower value
  normalized growth: 0.994
S. cerevisiae deletion strains, locus YNL128W, strain TEP1, stronger effect = lower value
  normalized growth: 0.96
S. cerevisiae deletion strains, locus YNL153C, strain GIM3, stronger effect = lower value
  normalized growth: 0.965
S. cerevisiae deletion strains, locus YNL183C, strain NPR1, stronger effect = lower value
  normalized growth: 0.98
S. cerevisiae deletion strains, locus YNL209W, strain ssb2, stronger effect = lower value
  normalized growth: 0.981
S. cerevisiae deletion strains, locus YNL233W, strain BNI4, stronger effect = lower value
  normalized growth: 0.933
S. cerevisiae deletion strains, locus YNL248C, strain rpa49, stronger effect = lower value
  normalized growth: 0.933
S. cerevisiae deletion strains, locus YNL250W, strain rad50, stronger effect = lower value
  normalized growth: 0.984
S. cerevisiae deletion strains, locus YNL271C, strain bni1, stronger effect = lower value
  normalized growth: 0.974
S. cerevisiae deletion strains, locus YNL298W, strain CLA4, stronger effect = lower value
  normalized growth: 0.985
S. cerevisiae deletion strains, locus YNL307C, strain MCK1, stronger effect = lower value
  normalized growth: 0.967
S. cerevisiae deletion strains, locus YNL322C, strain KRE1 (second series), stronger effect = lower value
  normalized growth: 0.989
S. cerevisiae deletion strains, locus YNL322C, strain KRE1, stronger effect = lower value
  normalized growth: 0.996
S. cerevisiae deletion strains, locus YNR049C, strain mso1, stronger effect = lower value
  normalized growth: 0.983
S. cerevisiae deletion strains, locus YNR052C, strain pop2, stronger effect = lower value
  normalized growth: 0.972
S. cerevisiae deletion strains, locus YOL006C, strain TOP1, stronger effect = lower value
  normalized growth: 0.79
S. cerevisiae deletion strains, locus YOL012C, strain htz1
  normalized growth: 0.956
S. cerevisiae deletion strains, locus YOL147C, strain pex11, stronger effect = lower value
  normalized growth: 0.975
S. cerevisiae deletion strains, locus YOR001W, strain rrp6, stronger effect = lower value
  normalized growth: 1.05
S. cerevisiae deletion strains, locus YOR061W, strain CKA2, stronger effect = lower value
  normalized growth: 0.986
S. cerevisiae deletion strains, locus YOR069W, strain VPS5, stronger effect = lower value
  normalized growth: 0.989
S. cerevisiae deletion strains, locus YOR070C, strain gyp1, stronger effect = lower value
  normalized growth: 1
S. cerevisiae deletion strains, locus YOR080W, strain dia2, stronger effect = lower value
  normalized growth: 0.996
S. cerevisiae deletion strains, locus YOR083W, strain WHI5, stronger effect = lower value
  normalized growth: 0.931
S. cerevisiae deletion strains, locus YOR106W, strain vam3, stronger effect = lower value
  normalized growth: 0.914
S. cerevisiae deletion strains, locus YOR136W, strain idh2, stronger effect = lower value
  normalized growth: 0.977
S. cerevisiae deletion strains, locus YOR144C, strain elg1, stronger effect = lower value
  normalized growth: 0.985
S. cerevisiae deletion strains, locus YOR184W, strain ser1, stronger effect = lower value
  normalized growth: 0.943
S. cerevisiae deletion strains, locus YOR231W, strain MKK1, stronger effect = lower value
  normalized growth: 1.05
S. cerevisiae deletion strains, locus YOR265W, strain rbl2, stronger effect = lower value
  normalized growth: 0.994
S. cerevisiae deletion strains, locus YOR270C, strain vph1, stronger effect = lower value
  normalized growth: 0.909
S. cerevisiae deletion strains, locus YOR290C, strain snf2, stronger effect = lower value
  normalized growth: 0.962
S. cerevisiae deletion strains, locus YOR316C, strain cot1, stronger effect = lower value
  normalized growth: 0.971
S. cerevisiae deletion strains, locus YPL051W, strain arl3, stronger effect = lower value
  normalized growth: 0.992
S. cerevisiae deletion strains, locus YPL055C, strain LGE1, stronger effect = lower value
  normalized growth: 0.91
S. cerevisiae deletion strains, locus YPL078C, strain atp4, stronger effect = lower value
  normalized growth: 0.926
S. cerevisiae deletion strains, locus YPL106C, strain sse1, stronger effect = lower value
  normalized growth: 0.967
S. cerevisiae deletion strains, locus YPL240C, strain hsp82, stronger effect = lower value
  normalized growth: 0.989
S. cerevisiae deletion strains, locus YPL241C, strain CIN2, stronger effect = lower value
  normalized growth: 0.993
S. cerevisiae deletion strains, locus YPL256C, strain CLN2, stronger effect = lower value
  normalized growth: 1.03
S. cerevisiae deletion strains, locus YPR119W, strain clb2, stronger effect = lower value
  normalized growth: 0.967
S. cerevisiae deletion strains, locus YPR141C, strain kar3, stronger effect = lower value
  normalized growth: 0.968
S. cerevisiae deletion strains, locus YPR163C, strain tif3, stronger effect = lower value
  normalized growth: 0.989
S. cerevisiae deletion strains, locus YPR167C, strain met16, stronger effect = lower value
  normalized growth: 0.969
S. cerevisiae deletion strains, strain wtn01, stronger effect = lower value
  normalized growth: 0.965
S. cerevisiae strains, strain wild type, stronger effect = lower value
  normalized growth: 0.986
